Measurements as given in the supplement of paper PMC10849652.
The full data set covers some 7,900 targets. This sample favours those with a hit. About 0.6% of all pairs of compound and target were hits. Unmarked numbers belong to inactive results.

Experiments:
Experiment in all cases: log2 fold change, soluble protein after heating vs DMSO (PISA); higher = thermal stabilisation; K562 cells, 10 uM, 30 min; active = over 0.2 and 3.5 SD of the protein, either way, in both replicates (recomputed)
[1] = compound: Cc1ccc(NC(=O)c2ccc(CN3CC[C@H](N(C)C)C3)c(C(F)(F)F)c2)cc1Nc1nccc(-c2cncnc2)n1 [bafetinib]
In short: (§1)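 K562 cells at 2×10^6 cells/mL were exposed to 10 μM compound for 30 min, then aliquots were heated for 3 min across 48°C-58°C, pooled, and extracted in PBS containing 0.5% NP-40 at 4°C. The supernatant after 21,000xg for 90 min was taken as soluble protein and measured by TMTpro 16plex LC-MS/MS with channel sums equalised. Thermal stability is reported relative to control samples, with values from duplicates. Fold changes are given on a log2 scale.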

[2] = compound: Cc1cccc(CC(=O)N2CCc3c2ccc(-c2cn(C)c4ncnc(N)c24)c3F)n1
In short: as §1

[3] = compound: Cc1cn(-c2cc(NC(=O)c3ccc(C)c(Nc4nccc(-c5cccnc5)n4)c3)cc(C(F)(F)F)c2)cn1 [nilotinib]
In short: as §1

[4] = compound: Cc1nc(Nc2n[nH]c3c2CN(C(=O)N[C@H](CN(C)C)c2ccccc2)C3(C)C)c2sccc2n1
In short: as §1

[5] = compound: Cc1nc(Nc2ncc(C(=O)Nc3c(C)cccc3Cl)s2)cc(N2CCN(CCO)CC2)n1 [dasatinib]
In short: as §1

[6] = compound: Cc1ncc(-c2ccnc(Nc3ccc(S(C)(=O)=O)cc3)n2)n1C(C)C
In short: as §1

[7] = compound: Cn1cc(-c2ccc3c(c2)CCN3C(=O)Cc2cccc(C(F)(F)F)c2)c2c(N)ncnc21
In short: as §1

[8] = compound: Cn1cc(-c2ccc3nnc(C(F)(F)c4ccc5ncccc5c4)n3n2)cn1
In short: as §1

[9] = compound: Cn1cncc1[C@@](N)(c1ccc(Cl)cc1)c1ccc2c(c1)c(-c1cccc(Cl)c1)cc(=O)n2C [tipifarnib]
In short: as §1

[10] = compound: FC(F)(F)c1ccc(/C=C/c2nc(COc3ccc(CCCCn4ccnn4)cc3)co2)cc1 [mubritinib]
In short: as §1

Sequence of UniProt Q8TCT7 (Q8TCT7 whole entry, looked up): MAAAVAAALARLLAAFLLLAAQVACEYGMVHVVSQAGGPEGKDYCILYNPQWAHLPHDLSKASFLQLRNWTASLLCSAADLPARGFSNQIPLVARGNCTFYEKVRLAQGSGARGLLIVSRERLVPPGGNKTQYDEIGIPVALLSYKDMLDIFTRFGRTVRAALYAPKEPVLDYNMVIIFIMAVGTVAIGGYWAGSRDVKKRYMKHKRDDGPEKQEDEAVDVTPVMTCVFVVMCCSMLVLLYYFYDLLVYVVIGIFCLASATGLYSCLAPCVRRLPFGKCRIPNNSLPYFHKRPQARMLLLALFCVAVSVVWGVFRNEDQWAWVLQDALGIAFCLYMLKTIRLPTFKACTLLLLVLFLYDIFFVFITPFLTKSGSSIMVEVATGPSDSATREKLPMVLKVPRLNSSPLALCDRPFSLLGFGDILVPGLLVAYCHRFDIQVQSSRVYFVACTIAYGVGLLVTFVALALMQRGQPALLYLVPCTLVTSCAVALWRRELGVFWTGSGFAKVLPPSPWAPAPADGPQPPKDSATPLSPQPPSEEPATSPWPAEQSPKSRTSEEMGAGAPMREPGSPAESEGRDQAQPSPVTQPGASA
Sequence of UniProt P51687 (P51687 whole entry, looked up): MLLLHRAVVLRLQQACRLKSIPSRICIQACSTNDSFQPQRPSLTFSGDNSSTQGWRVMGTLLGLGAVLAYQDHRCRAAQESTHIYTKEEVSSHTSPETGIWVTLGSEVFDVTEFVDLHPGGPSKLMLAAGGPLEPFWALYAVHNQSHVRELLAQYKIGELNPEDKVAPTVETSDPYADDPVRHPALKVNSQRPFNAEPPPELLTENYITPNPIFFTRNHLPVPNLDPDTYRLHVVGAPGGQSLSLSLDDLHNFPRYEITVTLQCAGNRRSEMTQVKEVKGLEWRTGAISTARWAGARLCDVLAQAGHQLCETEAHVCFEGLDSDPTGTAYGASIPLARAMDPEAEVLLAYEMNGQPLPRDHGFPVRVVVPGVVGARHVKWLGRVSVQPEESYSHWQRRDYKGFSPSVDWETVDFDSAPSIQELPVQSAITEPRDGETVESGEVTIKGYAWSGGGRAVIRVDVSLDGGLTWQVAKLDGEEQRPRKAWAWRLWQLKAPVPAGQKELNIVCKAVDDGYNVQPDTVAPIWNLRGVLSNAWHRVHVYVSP
Sequence of UniProt Q9NZ01 (Q9NZ01 whole entry, looked up): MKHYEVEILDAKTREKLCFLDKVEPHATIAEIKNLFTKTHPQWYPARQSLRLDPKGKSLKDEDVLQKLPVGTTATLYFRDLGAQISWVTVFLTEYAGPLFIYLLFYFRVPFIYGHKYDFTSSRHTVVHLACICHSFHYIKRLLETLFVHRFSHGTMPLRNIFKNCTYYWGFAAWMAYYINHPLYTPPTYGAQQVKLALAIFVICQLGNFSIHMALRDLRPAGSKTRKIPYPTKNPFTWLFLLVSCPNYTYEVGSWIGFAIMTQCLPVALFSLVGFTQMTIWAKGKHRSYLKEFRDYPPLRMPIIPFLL
Sequence of UniProt Q99523 (Q99523 whole entry, looked up): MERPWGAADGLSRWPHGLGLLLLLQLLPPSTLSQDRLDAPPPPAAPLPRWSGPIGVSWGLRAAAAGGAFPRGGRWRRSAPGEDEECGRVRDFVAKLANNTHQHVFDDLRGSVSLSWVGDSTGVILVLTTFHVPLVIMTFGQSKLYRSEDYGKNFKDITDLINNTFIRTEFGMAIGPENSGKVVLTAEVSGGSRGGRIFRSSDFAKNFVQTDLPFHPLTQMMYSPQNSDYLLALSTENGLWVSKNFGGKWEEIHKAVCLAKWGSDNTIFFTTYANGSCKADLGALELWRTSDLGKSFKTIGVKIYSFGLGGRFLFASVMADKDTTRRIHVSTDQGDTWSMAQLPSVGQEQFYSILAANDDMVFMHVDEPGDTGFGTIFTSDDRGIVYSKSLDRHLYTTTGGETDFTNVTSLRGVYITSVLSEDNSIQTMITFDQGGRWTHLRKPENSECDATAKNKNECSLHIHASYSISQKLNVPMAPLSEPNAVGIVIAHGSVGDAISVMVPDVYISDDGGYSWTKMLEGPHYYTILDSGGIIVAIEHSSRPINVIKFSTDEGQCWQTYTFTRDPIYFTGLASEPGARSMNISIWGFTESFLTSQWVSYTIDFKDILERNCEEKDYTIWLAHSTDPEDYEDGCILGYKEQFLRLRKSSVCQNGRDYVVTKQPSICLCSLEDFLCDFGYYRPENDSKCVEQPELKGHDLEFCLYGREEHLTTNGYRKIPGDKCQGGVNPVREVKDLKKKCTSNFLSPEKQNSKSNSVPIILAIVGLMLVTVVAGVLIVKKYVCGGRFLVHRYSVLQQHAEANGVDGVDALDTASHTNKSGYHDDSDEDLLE
Sequence of UniProt Q9UMY4 (Q9UMY4 whole entry, looked up): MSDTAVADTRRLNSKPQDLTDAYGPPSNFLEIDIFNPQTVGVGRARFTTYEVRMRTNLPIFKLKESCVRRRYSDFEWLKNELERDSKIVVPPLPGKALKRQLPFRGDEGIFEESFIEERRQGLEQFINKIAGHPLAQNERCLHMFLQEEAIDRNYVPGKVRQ
Sequence of UniProt Q9Y5B9 (Q9Y5B9 whole entry, looked up): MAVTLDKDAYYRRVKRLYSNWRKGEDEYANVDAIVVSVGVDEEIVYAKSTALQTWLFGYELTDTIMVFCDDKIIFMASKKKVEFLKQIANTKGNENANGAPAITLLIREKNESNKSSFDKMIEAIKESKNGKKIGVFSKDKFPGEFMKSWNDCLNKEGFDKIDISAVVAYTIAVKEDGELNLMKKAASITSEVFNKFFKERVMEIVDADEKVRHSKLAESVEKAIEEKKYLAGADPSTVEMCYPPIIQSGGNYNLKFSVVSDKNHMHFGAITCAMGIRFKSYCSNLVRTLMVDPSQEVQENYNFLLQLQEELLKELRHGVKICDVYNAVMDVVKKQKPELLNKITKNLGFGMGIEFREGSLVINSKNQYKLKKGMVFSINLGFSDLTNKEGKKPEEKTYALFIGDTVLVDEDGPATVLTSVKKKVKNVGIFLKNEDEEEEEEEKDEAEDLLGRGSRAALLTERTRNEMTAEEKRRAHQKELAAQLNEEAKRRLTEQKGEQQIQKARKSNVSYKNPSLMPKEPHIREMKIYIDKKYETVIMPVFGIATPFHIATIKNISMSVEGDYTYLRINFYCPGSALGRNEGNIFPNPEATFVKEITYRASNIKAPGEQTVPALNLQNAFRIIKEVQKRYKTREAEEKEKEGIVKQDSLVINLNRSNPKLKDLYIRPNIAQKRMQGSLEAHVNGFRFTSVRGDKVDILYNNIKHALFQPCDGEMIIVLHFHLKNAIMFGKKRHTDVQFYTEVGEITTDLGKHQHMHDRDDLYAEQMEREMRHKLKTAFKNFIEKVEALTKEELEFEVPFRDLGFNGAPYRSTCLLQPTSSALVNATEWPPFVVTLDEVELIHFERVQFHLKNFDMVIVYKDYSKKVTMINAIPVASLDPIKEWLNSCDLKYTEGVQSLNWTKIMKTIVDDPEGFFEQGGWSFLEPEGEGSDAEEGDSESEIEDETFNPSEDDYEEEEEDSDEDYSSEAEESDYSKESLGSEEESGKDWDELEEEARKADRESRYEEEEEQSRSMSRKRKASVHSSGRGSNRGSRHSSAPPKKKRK
Sequence of UniProt O95926 (O95926 whole entry, looked up): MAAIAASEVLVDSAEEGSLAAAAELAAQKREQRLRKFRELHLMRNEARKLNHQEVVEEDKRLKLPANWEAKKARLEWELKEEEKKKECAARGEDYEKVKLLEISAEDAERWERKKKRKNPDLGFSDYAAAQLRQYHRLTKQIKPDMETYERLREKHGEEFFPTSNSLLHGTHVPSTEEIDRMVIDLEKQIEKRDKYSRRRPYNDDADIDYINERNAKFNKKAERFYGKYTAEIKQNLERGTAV
Sequence of UniProt Q9NUY8 (Q9NUY8 whole entry, looked up): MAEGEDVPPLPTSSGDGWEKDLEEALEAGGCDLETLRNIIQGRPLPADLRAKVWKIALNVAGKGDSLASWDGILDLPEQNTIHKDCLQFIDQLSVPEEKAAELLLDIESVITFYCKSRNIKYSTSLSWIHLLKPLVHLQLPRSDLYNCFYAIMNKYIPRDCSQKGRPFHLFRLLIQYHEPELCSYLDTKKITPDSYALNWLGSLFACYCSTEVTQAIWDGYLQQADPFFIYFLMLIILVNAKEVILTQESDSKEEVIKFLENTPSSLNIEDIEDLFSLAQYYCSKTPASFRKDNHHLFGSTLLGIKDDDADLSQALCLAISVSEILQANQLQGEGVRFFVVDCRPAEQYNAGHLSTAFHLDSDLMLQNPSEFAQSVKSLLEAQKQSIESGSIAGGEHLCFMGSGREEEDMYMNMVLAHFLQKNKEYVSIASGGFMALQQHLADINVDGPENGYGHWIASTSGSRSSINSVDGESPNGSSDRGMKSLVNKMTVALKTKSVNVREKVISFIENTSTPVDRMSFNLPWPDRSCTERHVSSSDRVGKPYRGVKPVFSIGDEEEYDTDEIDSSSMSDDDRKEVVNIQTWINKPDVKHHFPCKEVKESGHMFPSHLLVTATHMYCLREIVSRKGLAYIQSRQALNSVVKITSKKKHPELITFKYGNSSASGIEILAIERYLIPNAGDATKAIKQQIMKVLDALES
Sequence of UniProt Q969G3 (Q969G3 whole entry, looked up): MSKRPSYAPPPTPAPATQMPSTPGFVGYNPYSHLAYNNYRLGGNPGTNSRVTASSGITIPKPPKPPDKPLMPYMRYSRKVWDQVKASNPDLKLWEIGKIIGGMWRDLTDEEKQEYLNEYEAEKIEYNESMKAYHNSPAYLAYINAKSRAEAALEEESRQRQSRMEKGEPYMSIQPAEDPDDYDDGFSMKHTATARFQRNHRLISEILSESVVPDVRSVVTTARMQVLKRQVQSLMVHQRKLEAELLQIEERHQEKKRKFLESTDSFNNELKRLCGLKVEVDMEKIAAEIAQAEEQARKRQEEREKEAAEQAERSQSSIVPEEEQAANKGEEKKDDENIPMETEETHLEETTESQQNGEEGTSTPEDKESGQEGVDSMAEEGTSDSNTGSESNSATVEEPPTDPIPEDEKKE
Sequence of UniProt Q9Y5L4 (Q9Y5L4 whole entry, looked up): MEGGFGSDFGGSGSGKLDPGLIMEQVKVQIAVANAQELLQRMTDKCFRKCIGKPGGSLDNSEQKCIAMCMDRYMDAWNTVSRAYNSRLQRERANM

Row | Target | log2 fold change [1] | log2 fold change [2] | log2 fold change [3] | log2 fold change [4] | log2 fold change [5] | log2 fold change [6] | log2 fold change [7] | log2 fold change [8] | log2 fold change [9] | log2 fold change [10]
1 | SNX12 isoform 1 (UniProt Q9UMY4) | -0.067 | 0.042 | -0.038 | -0.016 | -0.043 | -0.191 | 0.038 | 0.008 | -0.015 | -0.009
2 | SMARCE1 (UniProt Q969G3) | -0.181 | 0.041 | -0.191 | 0.16 | -0.07 | -0.055 | -0.056 | -0.09 | -0.082 | -0.274
3 | SMARCA5 (UniProt O60264) | -0.052 | 0.001 | -0.019 | -0.152 | -0.052 | 0.002 | -0.088 | -0.112 | -0.022 | 0.184
4 | TCERG1 (UniProt O14776) | 0.03 | 0.077 | -0.093 | -0.24 | -0.26 | 0.02 | 0.088 | 0.07 | -0.097 | 0.183
5 | TEX264 (UniProt Q9Y6I9) | 0.391 | 0.007 | 0.241 | 0.111 | 0.265 | 0.845 (active) | 0.047 | 0.114 | -0.006 | 0.047
6 | SYF2 (UniProt O95926) | -0.198 | 0.021 | -0.017 | 0.25 | 0.119 | 0.308 | -0.193 | -0.021 | 0.027 | -0.002
7 | SORT1 (UniProt Q99523) | -0.494 (active) | -0.011 | 0.041 | -0.023 | 0.02 | -0.122 | 0.018 | -0.026 | 0.076 | 0.045
8 | SURF1 (UniProt Q15526) | -0.184 | -0.042 | -0.065 | 0.028 | -0.028 | 0.011 | 0.021 | 0.019 | -0.061 | 0.042
9 | SPART (UniProt Q8N0X7) | -0.041 | -0.024 | -0.047 | -0.006 | -0.117 | 0.051 | -0.025 | 0.059 | -0.077 | 0.063
10 | TIMM10 (UniProt P62072) | -0.081 | 0.027 | 0.014 | 0.005 | 0.114 | -0.027 | -0.05 | 0.153 | 0.048 | -0.024
11 | SLC9A6 isoform 2 (UniProt Q92581) | -0.049 | 0.012 | 0.039 | 0.011 | 0.017 | -0.002 | -0.019 | 0.026 | 0.047 | 0.033
12 | SYNE2 isoform 2 (UniProt Q8WXH0) | -0.008 | 0.031 | -0.115 | 0.006 | -0.019 | -0.069 | 0.153 | 0.027 | -0.029 | 0.233
13 | SRP72 (UniProt O76094) | 0.05 | 0.048 | -0.117 | -0.03 | -0.186 | 0.108 | -0.052 | -0.052 | -0.148 | -0.036
14 | TEX30 (UniProt Q5JUR7) | -0.01 | -0.053 | -0.147 | -0.095 | -0.2 | -0.016 | 0.084 | -0.004 | -0.18 | 0.033
15 | SLC30A10 (UniProt Q6XR72) | -0.019 | -0.148 | 0.029 | -0.061 | 0.016 | 0.043 | 0.078 | -0.026 | 0.067 | -0.007
16 | TBCD (UniProt Q9BTW9) | -0.064 | 0.029 | -0.101 | -0.078 | -0.086 | -0.025 | 0.007 | 0.025 | -0.038 | -0.039
17 | SUPT16H (UniProt Q9Y5B9) | 0.006 | 0.049 | 0.011 | -0.088 | -0.269 | -0.103 | 0.073 | 0.108 | -0.088 | 0.047
18 | TAOK3 (UniProt Q9H2K8) | -0.066 | 0.012 | -0.05 | 0.03 | -0.048 | -0.048 | 0.025 | -0.009 | -0.026 | 0.018
19 | SPPL2B (UniProt Q8TCT7) | -0.087 | 0.066 | -0.016 | -0.006 | -0.066 | 0.009 | 0.116 | -0.118 | 0.036 | -0.008
20 | SPCS2 (UniProt Q15005) | -0.057 | 0.003 | 0.014 | -0.034 | 0 | 0 | 0.053 | 0.025 | -0.035 | 0.037
21 | STK4 (UniProt Q13043) | -0.053 | -0.027 | -0.003 | 0.143 | -0.052 | -0.016 | 0.005 | 0 | 0.039 | -0.028
22 | TIPRL (UniProt O75663) | -0.052 | 0.066 | -0.022 | -0.025 | -0.103 | -0.035 | 0.032 | 0.048 | -0.16 | 0.098
23 | SPAG9 (UniProt O60271) | -0.056 | -0.014 | -0.039 | -0.074 | -0.076 | 0.015 | -0.018 | 0.012 | -0.005 | 0.054
24 | TIMM13 (UniProt Q9Y5L4) | 0.086 | 0.156 | 0.018 | -0.017 | 0 | 0.035 | 0.07 | -0.003 | -0.111 | 0.005
25 | TIMM10B (UniProt Q9Y5J6) | 0.4 | -0.138 | 0.006 | -0.04 | 0.138 | -0.052 | 0.01 | 0.224 | -0.001 | 0.065
26 | SUOX (UniProt P51687) | -0.084 | -0.181 | 0.063 | 0.013 | 0 | -0.066 | -0.015 | 0.063 | 0.019 | 0.032
27 | SLC25A39 (UniProt Q9BZJ4) | -0.182 | -0.397 | -0.136 | -0.119 | -0.035 | 0.035 | 0.081 | 0.092 | 0.009 | 0.104
28 | TECR (UniProt Q9NZ01) | -0.133 | 0.057 | -0.123 | -0.035 | -0.109 | 0.021 | -0.006 | -0.012 | -0.135 | 0.016
29 | TARS2 (UniProt Q9BW92) | -0.081 | 0.114 | -0.094 | -0.003 | -0.055 | 0 | 0.084 | 0.022 | -0.119 | 0.013
30 | TBC1D23 (UniProt Q9NUY8) | -0.141 | 0.041 | -0.113 | -0.032 | -0.155 | -0.056 | 0.025 | 0.006 | 0.003 | -0.011
